The nature of assay [1]: qHTS assay to identify small molecule antagonists of the sonic hedgehog signaling (Shh) pathway (AID 1259369). Note: nearly all actives have a fitted effect of over 45% in size. Note: potency is the fitted concentration of half-maximal effect. Summed up: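 Gli1 transcriptional reporter (firefly Luc) in NIH/3T3 background, conditioned-medium activated. 24hr exposure, luminescence endpoint.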
Background: qHTS replaces the single test concentration by a dilution series.

The nature of assay [2]: qHTS assay to identify small molecule agonists of the androgen receptor (AR) signaling pathway in the presence of an antagonist - cell viability counter screen (AID 1259379; active = well fitted curve in the direction sought with a large enough effect in the repeat runs; an effect the other way counts as inactive or inconclusive;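 note: MDA-kb2 human breast cancer cells carrying an MMTV luciferase reporter; series mostly up to about 92 µM; nearly all actives have a fitted effect of over 25% in size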). Summed up: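 Counter screen for cell viability run in parallel with the AR agonist-mode luciferase assay. MDA-kb2 cells were co-treated with nilutamide (3.0uM final) and compounds, then incubated 16 hr at 37C, and CellTiter-Fluor fluorescence was measured.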

The nature of assay [3]: qHTS assay to identify small molecule agonists of the estrogen receptor beta (ER-beta) signaling pathway - cell viability counter screen (AID 1259380; active = well fitted curve in the direction sought with a large enough effect in the repeat runs; an effect the other way counts as inactive or inconclusive; note: nearly all actives have a fitted effect of over 30% in size). Summed up: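 In this qHTS counter screen, HEK293T cells carrying an ER-beta/UAS beta-lactamase reporter, grown in 2% charcoal-stripped FBS, received compound for 16 hr; ATP-based CellTiter-Glo luminescence was then read after 30 min at room temperature.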

Assay [4] is described as follows: qHTS assay to identify small molecule antagonists of the estrogen receptor beta (ER-beta) signaling pathway - cell viability counter screen (AID 1259382; active = well fitted curve in the direction sought with a large enough effect in the repeat runs; an effect the other way counts as inactive or inconclusive;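 note: HEK293T cells carrying ER-beta-UAS-bla reporter stimulated with estradiol; series mostly up to about 92 µM; nearly all actives have a fitted effect of over 55% in size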). Summed up:
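HEK293T ER-beta-UAS-bla, 2% charcoal-stripped FBS; compounds + 1nM E2 16 hr 37C; CellTiter-Glo luminescence, 30 min RT.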

Assay [5] deals with Estrogen receptor (Homo sapiens) (UniProt P03372). The experiment in a line: qHTS assay to identify small molecule agonists of the estrogen receptor alpha (ER-alpha) signaling pathway in the presence of an antagonist (AID 1259383). Note: top concentration of the series differs between compounds; nearly all actives have a fitted effect of over 15% in size. Summed up:
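ER-alpha agonism measured under antagonist challenge: 10.0nM ICI-182,780 (final) plus compound, 15 concentrations, 22hr, VM7Luc4E2 ERE-luciferase cells. Read by luminescence.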

The nature of assay [6]: qHTS assay to identify small molecule agonists or antagonists of the thyroid stimulating hormone receptor (TSHR) signaling pathway - wild type cell line counter screen (AID 1259384). Summed up:
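Counter screen in untransfected Hek293: compounds (15-point titration, triplicate) plus phosphodiesterase inhibitor Ro20-1724 added after 18 h plating; 30 min RT. Intracellular cAMP via competitive d2/cryptate immunoassay, 1 h incubation.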

Assay [7] concerns the target Thyrotropin receptor (Homo sapiens) (UniProt P16473). As to the kind of experiment: qHTS assay to identify small molecule antagonists of the thyroid stimulating hormone receptor (TSHR) signaling pathway (AID 1259385). Note: nearly all actives have a fitted effect of over 20% in size. Summed up: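 Antagonist mode: compound-treated TSHR-expressing HEK293 cells were stimulated with 1.5 ng/mL TSH (final) in presence of Ro20-1724 for 30 min at RT. HTRF cAMP detection after 1 h; each compound tested at 15 concentrations, triplicate.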

Assay [8] deals with Progesterone receptor (Homo sapiens) (UniProt P06401). The experiment in a line: qHTS assay to identify small molecule agonists of the progesterone receptor (PR) signaling pathway (AID 1346784). Note: nearly all actives have a fitted effect of over 30% in size. Summed up:
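Seed PR-UAS-bla HEK 293T cells (2% charcoal-stripped FBS), incubate 6 hr at 37C; add compounds in DMSO, 16 hr at 37C; add LiveBLAzer B/G substrate, 2 hr RT; read fluorescence intensity.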

For assay [9] the target is unchanged. As to the kind of experiment: qHTS assay to identify small molecule antagonists of the progesterone receptor (PR) signaling pathway (AID 1346795; active = well fitted inhibition curve with a large enough effect in the signal ratio in the repeat runs, not every such curve was filed as active; the % refers to the signal ratio; note: potency is the fitted concentration of half-maximal effect). Summed up: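 Screening used a GripTite HEK293T line with PR-responsive UAS-beta-lactamase. Cells were challenged with compound in the presence of 1 nM R5020 final for 16 hr at 37C; B/G FRET substrate, 2 hr room temperature, fluorescence.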

Assay [10] in a line: qHTS assay to identify small molecule agonists of the progesterone receptor (PR) signaling pathway - cell viability counter screen (AID 1346799). Note: nearly all actives have a fitted effect of over 45% in size. Summed up: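 Using the same plates as the PR reporter screen, HEK293T PR-UAS-bla cells received compounds for 16 hr at 37C and were then lysed with CellTiter-Glo; luminescence was read 30 min later at room temperature.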
Assay [11] is described as follows: qHTS assay to identify small molecule antagonists of the TGF-beta/Smad signaling pathway - cell viability counter screen (AID 1346824; active = well fitted curve in the direction sought with a large enough effect in the repeat runs; an effect the other way counts as inactive or inconclusive; note: nearly all actives have a fitted effect of over 50% in size). Summed up: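 Cytotoxicity counter-screen run in the same wells as the beta-lactamase Smad reporter read: CellTiter-Glo luminescence after 30 min at room temperature. HEK 293T SBE-bla cells had 5 hr compound exposure at 37 C with TGF-beta1 (0.25 ng/mL stock).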

Assay [12] in a line: qHTS assay to identify small molecule agonists of the TGF-beta/Smad signaling pathway - cell viability counter screen (AID 1346829; active = well fitted curve in the direction sought with a large enough effect in the repeat runs; an effect the other way counts as inactive or inconclusive; note: top concentration of the series differs between compounds; nearly all actives have a fitted effect of over 45% in size). Summed up: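 CellTiter-Glo luminescence readout; SBE-bla HEK 293T cells, overnight plating, compound 5 hr at 37 C/5% CO2, then bla substrate 2 hr RT, then CellTiter-Glo 30 min RT.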
Assay [13] is described as follows: qHTS assay to identify small molecule agonists of the TGF-beta/Smad signaling pathway (AID 1346859; active = well fitted activation curve with a large enough effect in the signal ratio in the repeat runs, not every such curve was filed as active; the % refers to the signal ratio; note: series mostly up to about 77 µM). Summed up: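 Beta-lactamase reporter activity downstream of Smad binding elements was measured in stably transfected HEK 293T cells; compounds were incubated for 5 hr, substrate for 2 hr at room temperature.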
In assay [14] the target is Thyrotropin-releasing hormone receptor (Homo sapiens) (UniProt P34981). As to the kind of experiment: qHTS assay to identify small molecule antagonists of the thyrotropin-releasing hormone receptor (TRHR) signaling pathway (AID 1346877; active = well fitted inhibition curve with a large enough effect in the repeat runs, not every such curve was filed as active; note: series mostly up to about 51 µM). Summed up: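 Human TRHR in HEK293 cells; inhibition of the intracellular calcium rise triggered by 1 nM TRH was followed by fluorescence over 3 min. Compounds were run at 15 concentrations, three replicates each.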
Chain of Thyrotropin-releasing hormone receptor (Homo sapiens) (P34981 whole entry, looked up): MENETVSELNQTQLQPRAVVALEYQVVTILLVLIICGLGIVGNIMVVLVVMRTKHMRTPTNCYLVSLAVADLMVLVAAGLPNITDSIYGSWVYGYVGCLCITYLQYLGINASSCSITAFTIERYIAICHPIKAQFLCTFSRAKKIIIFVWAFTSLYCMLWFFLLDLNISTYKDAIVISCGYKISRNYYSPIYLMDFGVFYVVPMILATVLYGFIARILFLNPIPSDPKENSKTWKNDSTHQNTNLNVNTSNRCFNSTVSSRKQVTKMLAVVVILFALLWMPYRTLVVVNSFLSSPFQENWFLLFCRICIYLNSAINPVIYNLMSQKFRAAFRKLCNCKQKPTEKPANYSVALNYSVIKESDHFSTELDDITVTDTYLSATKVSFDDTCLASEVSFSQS

For assay [15] the target is unchanged. The experiment in a line: qHTS assay to identify small molecule agonists of the thyrotropin-releasing hormone receptor (TRHR) signaling pathway (AID 1346891).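 Note: HEK293 cells expressing TRHR with calcium dye readout; series mostly up to about 58 µM.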 Summed up:
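Overnight-plated (18 h, 37 °C, 5% CO2) TRHR-Hek293 cells; 2 h calcium dye at 37 °C; compound in DMSO; 3-min kinetic fluorescence read.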

In assay [16] the target is Estrogen receptor beta (Homo sapiens) (UniProt Q92731). The experiment in a line: qHTS assay to identify small molecule agonists of the estrogen receptor beta (ER-beta) signaling pathway (AID 1259377; active = well fitted activation curve with a large enough effect in the signal ratio in the repeat runs, not every such curve was filed as active; the % refers to the signal ratio). Summed up:
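Screening used GripTite ER-beta-UAS-bla cells held in 2% charcoal-stripped FBS medium. After overnight (16 hr) compound incubation at 37C, beta-lactamase activity was detected with a FRET substrate by fluorescence.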

Assay [17] addresses Androgen receptor (Homo sapiens) (UniProt P10275). The experiment in a line: qHTS assay to identify small molecule agonists of the androgen receptor (AR) signaling pathway in the presence of an antagonist (AID 1259381). Note: nearly all actives have a fitted effect of over 15% in size. Summed up:
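AR antagonist background: nilutamide 3.0uM final. Cell line: MDA-kb2, MMTV-driven luciferase, responsive to both AR and GR. Exposure 16hr, 37C, no CO2; ONE-Glo luminescence.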

Assay [18] can be described thus: qHTS assay to identify small molecule agonists of the estrogen receptor alpha (ER-alpha) signaling pathway in the presence of an antagonist - cell viability counter screen (AID 1259386; active = well fitted curve in the direction sought with a large enough effect in the repeat runs; an effect the other way counts as inactive or inconclusive;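 note: series mostly up to about 92 µM; cells exposed to compounds for 22 h at 37 °C before the viability read; nearly all actives have a fitted effect of over 30% in size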). Summed up:
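Steps: 5-day stripped-FBS culture; seed and incubate 24hr; add ICI-182,780 (10.0nM final); pin 15-point compound titration; incubate 22hr at 37C; add CellTiter-Fluor at 21hr; read fluorescence.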

The nature of assay [19]: qHTS assay to identify small molecule antagonists of the progesterone receptor (PR) signaling pathway - cell viability counter screen (AID 1346798; active = well fitted curve in the direction sought with a large enough effect in the repeat runs; an effect the other way counts as inactive or inconclusive; note: series mostly up to about 92 µM; nearly all actives have a fitted effect of over 50% in size). Summed up:
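Measures cytotoxicity in parallel with the PR antagonist reporter read: HEK293T PR-UAS-bla cells get compound and R5020 for 16 hr, and remaining viable cells are quantified by CellTiter-Glo luminescence.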

Assay [20] deals with Estrogen receptor beta (Homo sapiens) (UniProt Q92731). The experiment in a line: qHTS assay to identify small molecule antagonists of the estrogen receptor beta (ER-beta) signaling pathway (AID 1259378; active = well fitted inhibition curve with a large enough effect in the signal ratio in the repeat runs, not every such curve was filed as active; the % refers to the signal ratio). Summed up:
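Antagonist mode: compounds added to beta-lactamase reporter HEK293T ER-beta-UAS cells stimulated with E2 (1nM final), 16 hr at 37C. LiveBLAzer B/G FRET substrate, 2 hours room temperature, fluorescence read-out.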

Among the data in PubChem BioAssay (Tox21) are Potency and outcome values, retold here.

Inconclusive results are not listed. A structure can be active in one record and inactive in another. The source made the active and inactive calls. Unless noted, calls come from the whole dose curve.

Chain of Progesterone receptor (Homo sapiens) (P06401 whole entry, looked up): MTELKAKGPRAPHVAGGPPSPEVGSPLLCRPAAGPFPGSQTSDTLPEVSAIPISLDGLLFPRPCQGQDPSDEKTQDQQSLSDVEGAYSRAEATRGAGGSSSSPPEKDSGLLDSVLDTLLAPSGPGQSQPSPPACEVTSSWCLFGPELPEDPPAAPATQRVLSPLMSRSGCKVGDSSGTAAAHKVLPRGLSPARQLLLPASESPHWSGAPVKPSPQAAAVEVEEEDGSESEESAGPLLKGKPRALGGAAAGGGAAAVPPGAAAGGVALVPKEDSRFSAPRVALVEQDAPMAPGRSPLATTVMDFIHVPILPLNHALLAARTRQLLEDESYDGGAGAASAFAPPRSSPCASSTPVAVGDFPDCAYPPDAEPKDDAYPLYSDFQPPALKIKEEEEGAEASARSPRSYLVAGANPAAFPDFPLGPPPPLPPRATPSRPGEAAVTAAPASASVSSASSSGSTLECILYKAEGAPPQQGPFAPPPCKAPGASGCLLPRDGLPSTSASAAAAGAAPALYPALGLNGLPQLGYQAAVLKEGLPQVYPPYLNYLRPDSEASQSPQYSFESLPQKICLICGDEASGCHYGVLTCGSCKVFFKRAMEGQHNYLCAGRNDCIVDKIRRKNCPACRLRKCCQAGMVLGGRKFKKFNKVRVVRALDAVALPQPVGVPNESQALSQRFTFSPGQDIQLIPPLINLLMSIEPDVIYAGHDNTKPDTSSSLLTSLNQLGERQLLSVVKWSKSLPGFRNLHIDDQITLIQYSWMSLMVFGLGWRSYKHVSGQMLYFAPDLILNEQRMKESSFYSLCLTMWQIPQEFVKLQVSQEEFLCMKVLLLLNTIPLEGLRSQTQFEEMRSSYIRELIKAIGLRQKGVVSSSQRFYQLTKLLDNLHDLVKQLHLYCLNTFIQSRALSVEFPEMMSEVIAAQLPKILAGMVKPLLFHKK
Chain of Estrogen receptor beta (Homo sapiens) (Q92731 whole entry, looked up): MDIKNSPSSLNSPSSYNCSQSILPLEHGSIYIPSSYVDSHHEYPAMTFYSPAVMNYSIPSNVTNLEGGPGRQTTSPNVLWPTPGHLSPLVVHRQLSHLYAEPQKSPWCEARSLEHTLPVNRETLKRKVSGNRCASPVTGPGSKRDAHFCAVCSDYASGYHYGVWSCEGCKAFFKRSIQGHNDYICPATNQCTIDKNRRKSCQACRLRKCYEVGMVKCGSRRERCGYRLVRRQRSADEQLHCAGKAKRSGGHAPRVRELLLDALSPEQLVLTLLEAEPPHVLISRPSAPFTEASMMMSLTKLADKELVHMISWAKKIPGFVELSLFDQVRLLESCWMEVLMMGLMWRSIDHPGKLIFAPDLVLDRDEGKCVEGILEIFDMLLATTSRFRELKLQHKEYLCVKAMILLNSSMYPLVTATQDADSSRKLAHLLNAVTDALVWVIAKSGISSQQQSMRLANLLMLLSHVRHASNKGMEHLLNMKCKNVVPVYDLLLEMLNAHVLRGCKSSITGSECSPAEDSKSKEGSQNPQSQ
Chain of Thyrotropin receptor (Homo sapiens) (P16473 whole entry, looked up): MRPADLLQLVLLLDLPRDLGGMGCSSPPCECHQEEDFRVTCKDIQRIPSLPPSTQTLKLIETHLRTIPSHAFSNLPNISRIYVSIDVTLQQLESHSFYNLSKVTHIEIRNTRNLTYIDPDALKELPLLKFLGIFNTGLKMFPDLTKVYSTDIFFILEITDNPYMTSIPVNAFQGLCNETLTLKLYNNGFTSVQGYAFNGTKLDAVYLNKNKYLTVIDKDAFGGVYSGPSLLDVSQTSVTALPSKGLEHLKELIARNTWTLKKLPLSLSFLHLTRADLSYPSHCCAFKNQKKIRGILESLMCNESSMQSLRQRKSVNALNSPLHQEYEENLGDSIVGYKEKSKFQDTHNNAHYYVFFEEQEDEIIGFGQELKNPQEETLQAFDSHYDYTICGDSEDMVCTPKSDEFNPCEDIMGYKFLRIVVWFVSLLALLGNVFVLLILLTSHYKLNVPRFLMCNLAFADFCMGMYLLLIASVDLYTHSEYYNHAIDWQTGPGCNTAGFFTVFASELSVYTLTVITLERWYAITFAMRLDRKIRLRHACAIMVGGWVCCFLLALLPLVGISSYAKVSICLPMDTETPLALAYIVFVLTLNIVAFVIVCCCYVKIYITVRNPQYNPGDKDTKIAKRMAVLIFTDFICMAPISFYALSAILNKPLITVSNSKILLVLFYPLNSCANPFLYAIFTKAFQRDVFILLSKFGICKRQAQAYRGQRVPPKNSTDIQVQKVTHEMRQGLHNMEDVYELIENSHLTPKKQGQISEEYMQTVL
Chain of Estrogen receptor (Homo sapiens) (P03372 whole entry, looked up): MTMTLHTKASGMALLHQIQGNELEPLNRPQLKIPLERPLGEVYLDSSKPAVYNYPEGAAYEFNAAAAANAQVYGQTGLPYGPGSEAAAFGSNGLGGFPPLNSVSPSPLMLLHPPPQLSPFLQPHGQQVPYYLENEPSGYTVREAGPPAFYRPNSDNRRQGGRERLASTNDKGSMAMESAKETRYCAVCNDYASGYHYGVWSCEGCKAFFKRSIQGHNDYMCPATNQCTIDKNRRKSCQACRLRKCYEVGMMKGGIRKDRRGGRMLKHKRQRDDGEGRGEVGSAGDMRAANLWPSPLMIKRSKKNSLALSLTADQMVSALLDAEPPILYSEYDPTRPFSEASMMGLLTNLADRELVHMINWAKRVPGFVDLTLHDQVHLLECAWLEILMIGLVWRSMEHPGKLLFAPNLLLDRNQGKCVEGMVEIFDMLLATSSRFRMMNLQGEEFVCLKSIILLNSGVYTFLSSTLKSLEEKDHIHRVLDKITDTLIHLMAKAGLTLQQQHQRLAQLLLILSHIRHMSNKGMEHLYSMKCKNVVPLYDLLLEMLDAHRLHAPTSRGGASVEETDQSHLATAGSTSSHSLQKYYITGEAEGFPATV
Chain of Androgen receptor (Homo sapiens) (P10275 whole entry, looked up): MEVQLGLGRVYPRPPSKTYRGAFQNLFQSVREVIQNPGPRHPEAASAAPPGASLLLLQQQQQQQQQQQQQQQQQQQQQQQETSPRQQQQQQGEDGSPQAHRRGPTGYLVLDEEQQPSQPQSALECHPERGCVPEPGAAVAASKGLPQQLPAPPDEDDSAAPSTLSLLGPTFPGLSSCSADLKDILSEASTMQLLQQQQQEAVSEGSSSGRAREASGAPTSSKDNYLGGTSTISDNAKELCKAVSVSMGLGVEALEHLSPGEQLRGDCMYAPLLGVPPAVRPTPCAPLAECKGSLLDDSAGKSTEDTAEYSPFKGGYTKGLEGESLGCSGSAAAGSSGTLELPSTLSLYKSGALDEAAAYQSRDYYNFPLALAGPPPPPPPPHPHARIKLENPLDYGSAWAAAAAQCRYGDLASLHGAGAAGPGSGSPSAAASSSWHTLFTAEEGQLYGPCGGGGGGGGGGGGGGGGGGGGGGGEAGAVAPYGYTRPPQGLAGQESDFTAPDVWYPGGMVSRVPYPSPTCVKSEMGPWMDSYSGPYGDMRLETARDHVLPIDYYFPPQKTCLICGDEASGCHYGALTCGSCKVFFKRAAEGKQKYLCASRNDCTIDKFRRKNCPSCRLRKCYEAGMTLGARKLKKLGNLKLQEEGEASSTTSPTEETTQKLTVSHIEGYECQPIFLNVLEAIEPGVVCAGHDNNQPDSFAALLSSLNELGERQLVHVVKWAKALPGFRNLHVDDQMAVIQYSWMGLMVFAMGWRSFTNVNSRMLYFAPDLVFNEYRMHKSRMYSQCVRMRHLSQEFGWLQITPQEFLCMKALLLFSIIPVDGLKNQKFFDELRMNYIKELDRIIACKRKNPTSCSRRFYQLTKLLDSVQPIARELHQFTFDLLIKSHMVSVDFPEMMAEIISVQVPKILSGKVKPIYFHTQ

For `C=CCOCC1CO1` (stereo unspecified), the Potency entry in assay [1], in [2], in assay [3], in assay [4], in assay [5] and in assay [7] was “inactive” in each case. For the same molecule, the Potency entry in assay [8], in assay [9], in assay [10], in assay [11], in assay [12] and in assay [14] was “inactive” each time. For the same molecule, the result in assay [6], in [13] and in assay [15] was inactive.
With `O=P(OCC(Br)CBr)(OCC(Br)CBr)OCC(Br)CBr` (stereo unspecified), the Potency entry in assay [1], in [16], in assay [17], in assay [4], in [5] and in assay [7] was “inactive” throughout. Also, the Potency result in assay [18], in assay [8], in assay [19], in assay [10], in assay [11] and in assay [12] was “inactive” in each case. Further, the Potency entry in assay [14] is “inactive”. Besides, the molecule was classed as inactive in assay [6] and in assay [15]. Moreover, the Potency in assay [9] was 5.8 µM (active).
As to `N#CC(C#N)=Cc1ccc(O)c(O)c1`, the Potency in assay [1] is 7.5 µM (active). Moreover, the Potency entry in assay [2], in [3], in [17], in [4], in assay [5] and in assay [7] was “inactive” throughout. Moreover, the Potency entry in assay [18], in assay [8], in assay [9], in [10], in assay [11] and in assay [12] was “inactive” each time. Besides, the Potency result in assay [14] was “inactive”. The call in assay [6] and in [15] was inactive.
Take `CCCCCCCCCCCCCCCl`: the Potency entry in [1], in assay [2], in assay [3], in assay [4], in [5] and in assay [7] was “inactive” throughout. In addition, the Potency result in [18], in [9], in assay [19], in assay [10], in assay [11] and in [12] was “inactive” in each case. Further, in assay [14], the Potency entry was “inactive”. The outcome in assay [6], in [13] and in [15] was inactive.
With `O=C(O)C(O)C(O)C(=O)O` (stereo unspecified), the Potency entry in [1], in [2], in [3], in [4], in assay [5] and in assay [18] was “inactive” each time. Further, the Potency entry in assay [8], in assay [9], in [19], in [10], in [11] and in assay [12] was “inactive” each time. In assay [14], the Potency entry was “inactive”. The molecule was classed as inactive in assay [13] and in assay [15].
Take `OC[P+](CO)(CO)CO`: in assay [1], the Potency was 31 µM (active) and inactive. Moreover, the Potency entry in assay [3], in assay [4], in [7], in [8], in [9] and in assay [19] was “inactive” each time. Moreover, the Potency result in [10], in [11], in assay [12] and in [14] was “inactive” each time. Besides, the outcome in assay [15] was inactive.
As to `O=C(N[C@H]1CN2CCC1CC2)c1ccc2c(c1)OCCO2`, the Potency entry in assay [16], in [20], in [2], in [3], in assay [17] and in assay [4] was “inactive” each time. Moreover, the Potency entry in assay [7], in [9], in assay [19], in assay [10], in [11] and in [12] was “inactive” each time. Moreover, the Potency entry in [14] is “inactive”. The result in assay [6], in assay [13] and in assay [15] was inactive.
